Our source for the inhibition values is ChEMBL document CHEMBL1961873, “Compounds: GSK PKIS; Assays: Nanosyn kinase panel” (2012).

Assay [1] concerns the target Sphingosine kinase 1 (Homo sapiens) (UniProt Q9NYA1). Particulars: at 1 µM.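 Also: mean SPHK1 inhibition value reported from the GSK PKIS kinase panel screen.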
The target of assay [2] is T1, Sphingosine kinase 2 (Homo sapiens) (UniProt Q9NRA0).
T1 sequence (whole entry): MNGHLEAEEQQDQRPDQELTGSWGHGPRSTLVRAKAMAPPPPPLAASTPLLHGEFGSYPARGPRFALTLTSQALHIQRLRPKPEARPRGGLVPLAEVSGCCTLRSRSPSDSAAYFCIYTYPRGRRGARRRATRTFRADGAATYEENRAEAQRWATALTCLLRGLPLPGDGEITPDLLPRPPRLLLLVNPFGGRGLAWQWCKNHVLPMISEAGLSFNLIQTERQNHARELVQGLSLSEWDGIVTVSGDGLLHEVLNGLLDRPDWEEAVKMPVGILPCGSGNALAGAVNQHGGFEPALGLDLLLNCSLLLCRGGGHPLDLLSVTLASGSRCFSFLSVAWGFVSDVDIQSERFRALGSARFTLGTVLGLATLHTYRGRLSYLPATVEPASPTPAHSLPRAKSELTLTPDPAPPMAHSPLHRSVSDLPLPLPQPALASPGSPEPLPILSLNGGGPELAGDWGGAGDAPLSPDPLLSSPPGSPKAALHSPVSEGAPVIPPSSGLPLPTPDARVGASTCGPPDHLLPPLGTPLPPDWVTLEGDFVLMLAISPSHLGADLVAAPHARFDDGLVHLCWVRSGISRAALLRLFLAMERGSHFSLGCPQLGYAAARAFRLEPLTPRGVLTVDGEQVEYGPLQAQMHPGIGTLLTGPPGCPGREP
Particulars: at 0.1 µM.

The target of assay [3] is T1, Sphingosine kinase 2 (Homo sapiens). The conditions noted are these: at 1 µM.
In assay [4] the target is Casein kinase II subunit alpha (Homo sapiens) (UniProt P68400). Particulars: at 0.1 µM.
The target is the same in assay [5]. Particulars: at 1 µM.
For assay [6], the target named is T2, Inhibitor of nuclear factor kappa-B kinase subunit alpha (Homo sapiens) (UniProt O15111).
T2 sequence (whole entry): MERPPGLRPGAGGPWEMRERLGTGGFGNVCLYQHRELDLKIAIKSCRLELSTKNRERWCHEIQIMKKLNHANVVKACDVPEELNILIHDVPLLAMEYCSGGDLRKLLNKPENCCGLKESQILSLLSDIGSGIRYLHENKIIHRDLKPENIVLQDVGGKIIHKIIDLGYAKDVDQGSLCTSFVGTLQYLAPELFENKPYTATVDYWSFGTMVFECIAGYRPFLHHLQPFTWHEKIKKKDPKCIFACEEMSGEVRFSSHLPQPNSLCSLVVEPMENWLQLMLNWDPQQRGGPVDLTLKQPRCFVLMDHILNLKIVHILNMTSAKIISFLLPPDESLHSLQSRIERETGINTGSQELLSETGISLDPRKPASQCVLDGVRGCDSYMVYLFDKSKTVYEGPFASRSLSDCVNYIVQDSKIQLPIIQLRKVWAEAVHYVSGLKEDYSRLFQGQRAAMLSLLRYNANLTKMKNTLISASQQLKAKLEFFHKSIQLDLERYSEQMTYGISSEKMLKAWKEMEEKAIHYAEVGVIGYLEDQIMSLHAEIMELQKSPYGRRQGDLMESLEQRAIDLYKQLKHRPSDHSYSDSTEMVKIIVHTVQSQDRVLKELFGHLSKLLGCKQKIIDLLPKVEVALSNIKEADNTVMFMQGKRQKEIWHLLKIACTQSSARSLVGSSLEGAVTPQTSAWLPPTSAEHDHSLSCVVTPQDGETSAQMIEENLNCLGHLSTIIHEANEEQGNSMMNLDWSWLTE
Particulars: at 0.1 µM.

For assay [7], the target named is T2, Inhibitor of nuclear factor kappa-B kinase subunit alpha (Homo sapiens). Particulars: at 1 µM.
The target in assay [8] is T3, Inhibitor of nuclear factor kappa-B kinase subunit beta (Homo sapiens) (UniProt O14920).
T3 sequence (whole entry): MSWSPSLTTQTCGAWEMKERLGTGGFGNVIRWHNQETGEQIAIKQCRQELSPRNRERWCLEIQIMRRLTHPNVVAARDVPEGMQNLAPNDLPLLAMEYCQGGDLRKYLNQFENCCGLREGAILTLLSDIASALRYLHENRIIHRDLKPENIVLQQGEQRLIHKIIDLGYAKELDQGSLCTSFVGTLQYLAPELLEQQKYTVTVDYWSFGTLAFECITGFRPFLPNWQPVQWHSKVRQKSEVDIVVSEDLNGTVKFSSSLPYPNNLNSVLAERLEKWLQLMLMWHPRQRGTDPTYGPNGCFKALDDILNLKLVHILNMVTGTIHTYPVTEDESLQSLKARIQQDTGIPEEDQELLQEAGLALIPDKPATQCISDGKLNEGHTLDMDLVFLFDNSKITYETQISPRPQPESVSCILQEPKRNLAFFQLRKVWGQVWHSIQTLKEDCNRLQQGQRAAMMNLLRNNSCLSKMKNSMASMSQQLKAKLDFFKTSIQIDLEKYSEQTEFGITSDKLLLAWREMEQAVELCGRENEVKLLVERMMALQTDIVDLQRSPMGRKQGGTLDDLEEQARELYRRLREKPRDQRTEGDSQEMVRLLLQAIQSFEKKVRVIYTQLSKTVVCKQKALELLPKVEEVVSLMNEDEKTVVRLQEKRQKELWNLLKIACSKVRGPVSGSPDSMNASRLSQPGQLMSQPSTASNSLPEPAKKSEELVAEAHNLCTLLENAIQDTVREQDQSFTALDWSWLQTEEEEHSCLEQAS
The conditions noted are these: at 0.1 µM.

In assay [9] the target is T3, Inhibitor of nuclear factor kappa-B kinase subunit beta (Homo sapiens). Particulars: at 1 µM.
The target in assay [10] is T4, Inhibitor of nuclear factor kappa-B kinase subunit epsilon (Homo sapiens) (UniProt Q14164).
T4 sequence (whole entry): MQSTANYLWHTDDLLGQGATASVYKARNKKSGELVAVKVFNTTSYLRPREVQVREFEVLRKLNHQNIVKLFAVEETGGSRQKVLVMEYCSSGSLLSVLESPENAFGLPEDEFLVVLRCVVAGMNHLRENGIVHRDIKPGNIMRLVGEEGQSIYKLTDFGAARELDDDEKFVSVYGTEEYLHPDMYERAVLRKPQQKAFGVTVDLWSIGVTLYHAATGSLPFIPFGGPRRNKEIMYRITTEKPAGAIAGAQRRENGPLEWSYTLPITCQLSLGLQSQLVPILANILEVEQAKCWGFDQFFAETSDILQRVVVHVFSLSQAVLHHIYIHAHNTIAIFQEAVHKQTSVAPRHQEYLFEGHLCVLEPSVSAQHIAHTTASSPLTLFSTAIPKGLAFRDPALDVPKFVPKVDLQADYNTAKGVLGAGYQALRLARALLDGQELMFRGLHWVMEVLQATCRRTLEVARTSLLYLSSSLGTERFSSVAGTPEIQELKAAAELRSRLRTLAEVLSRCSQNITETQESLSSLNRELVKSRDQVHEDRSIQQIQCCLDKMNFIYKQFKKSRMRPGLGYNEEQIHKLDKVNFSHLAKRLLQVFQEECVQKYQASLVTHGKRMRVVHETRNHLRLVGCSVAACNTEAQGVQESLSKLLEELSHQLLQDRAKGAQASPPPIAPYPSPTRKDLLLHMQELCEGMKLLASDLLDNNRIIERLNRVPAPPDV
Particulars: at 0.1 µM.

Assay [11] addresses T4, Inhibitor of nuclear factor kappa-B kinase subunit epsilon (Homo sapiens). The conditions noted are these: at 1 µM.
In assay [12] the target is T5, Serine/threonine-protein kinase Nek1 (Homo sapiens) (UniProt Q96PY6).
T5 sequence (whole entry): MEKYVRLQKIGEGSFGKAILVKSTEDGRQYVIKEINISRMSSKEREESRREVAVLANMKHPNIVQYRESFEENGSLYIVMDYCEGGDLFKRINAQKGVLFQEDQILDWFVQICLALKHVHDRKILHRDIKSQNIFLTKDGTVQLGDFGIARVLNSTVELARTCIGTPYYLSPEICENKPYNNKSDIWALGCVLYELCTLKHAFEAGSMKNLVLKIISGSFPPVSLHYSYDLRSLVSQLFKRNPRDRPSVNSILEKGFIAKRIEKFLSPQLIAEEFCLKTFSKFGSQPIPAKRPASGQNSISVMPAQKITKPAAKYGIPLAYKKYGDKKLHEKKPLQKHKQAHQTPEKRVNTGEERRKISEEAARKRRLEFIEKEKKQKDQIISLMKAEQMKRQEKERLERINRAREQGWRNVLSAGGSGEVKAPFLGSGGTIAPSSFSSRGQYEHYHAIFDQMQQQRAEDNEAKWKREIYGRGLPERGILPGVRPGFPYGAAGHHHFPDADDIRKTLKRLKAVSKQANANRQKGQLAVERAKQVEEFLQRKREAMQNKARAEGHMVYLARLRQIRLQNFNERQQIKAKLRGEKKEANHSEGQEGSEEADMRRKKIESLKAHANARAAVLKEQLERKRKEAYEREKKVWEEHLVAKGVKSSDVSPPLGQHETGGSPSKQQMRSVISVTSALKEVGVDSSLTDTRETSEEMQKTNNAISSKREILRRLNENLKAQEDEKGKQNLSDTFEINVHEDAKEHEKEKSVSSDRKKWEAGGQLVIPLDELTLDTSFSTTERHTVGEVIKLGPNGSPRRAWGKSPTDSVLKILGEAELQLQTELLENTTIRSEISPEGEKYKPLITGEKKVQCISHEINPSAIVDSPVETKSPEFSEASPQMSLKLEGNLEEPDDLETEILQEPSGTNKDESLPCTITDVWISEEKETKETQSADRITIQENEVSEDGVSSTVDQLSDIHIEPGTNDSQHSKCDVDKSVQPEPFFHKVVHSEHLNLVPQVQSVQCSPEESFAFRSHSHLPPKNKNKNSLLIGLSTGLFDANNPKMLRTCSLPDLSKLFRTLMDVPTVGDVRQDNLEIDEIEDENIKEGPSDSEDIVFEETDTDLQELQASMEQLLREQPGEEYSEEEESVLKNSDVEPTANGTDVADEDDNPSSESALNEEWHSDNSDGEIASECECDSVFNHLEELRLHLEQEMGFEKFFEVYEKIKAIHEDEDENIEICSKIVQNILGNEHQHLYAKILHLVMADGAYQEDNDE
Particulars: at 0.1 µM.

The target of assay [13] is T5, Serine/threonine-protein kinase Nek1 (Homo sapiens). The conditions noted are these: at 1 µM.
Assay [14] addresses T6, Serine/threonine-protein kinase Nek2 (Homo sapiens) (UniProt P51955).
T6 sequence (whole entry): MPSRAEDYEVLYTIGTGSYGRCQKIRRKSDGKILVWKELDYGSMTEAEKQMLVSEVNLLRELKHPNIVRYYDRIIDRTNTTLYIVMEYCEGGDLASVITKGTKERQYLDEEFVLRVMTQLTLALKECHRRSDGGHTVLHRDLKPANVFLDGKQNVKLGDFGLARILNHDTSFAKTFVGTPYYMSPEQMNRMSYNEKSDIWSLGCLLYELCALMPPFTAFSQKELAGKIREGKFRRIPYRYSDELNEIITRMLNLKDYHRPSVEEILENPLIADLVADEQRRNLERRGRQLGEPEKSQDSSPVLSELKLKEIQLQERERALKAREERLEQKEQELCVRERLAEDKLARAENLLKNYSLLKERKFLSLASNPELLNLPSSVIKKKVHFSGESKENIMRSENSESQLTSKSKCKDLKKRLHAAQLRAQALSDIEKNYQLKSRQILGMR
Particulars: at 0.1 µM.

Assay [15] addresses T6, Serine/threonine-protein kinase Nek2 (Homo sapiens). Particulars: at 1 µM.
Assay [16] addresses Serine/threonine-protein kinase Nek6 (Homo sapiens) (UniProt Q9HC98). The conditions noted are these: at 0.1 µM.
The target is the same in assay [17]. The conditions noted are these: at 1 µM.
In assay [18] the target is Serine/threonine-protein kinase Nek7 (Homo sapiens) (UniProt Q8TDX7). The conditions noted are these: at 0.1 µM.
Assay [19] shares this target. Particulars: at 1 µM.
Assay [20] has as its target T7, Serine/threonine-protein kinase Nek9 (Homo sapiens) (UniProt Q8TD19).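 Also: reported value is the mean percent inhibition of NEK9.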
T7 sequence (whole entry): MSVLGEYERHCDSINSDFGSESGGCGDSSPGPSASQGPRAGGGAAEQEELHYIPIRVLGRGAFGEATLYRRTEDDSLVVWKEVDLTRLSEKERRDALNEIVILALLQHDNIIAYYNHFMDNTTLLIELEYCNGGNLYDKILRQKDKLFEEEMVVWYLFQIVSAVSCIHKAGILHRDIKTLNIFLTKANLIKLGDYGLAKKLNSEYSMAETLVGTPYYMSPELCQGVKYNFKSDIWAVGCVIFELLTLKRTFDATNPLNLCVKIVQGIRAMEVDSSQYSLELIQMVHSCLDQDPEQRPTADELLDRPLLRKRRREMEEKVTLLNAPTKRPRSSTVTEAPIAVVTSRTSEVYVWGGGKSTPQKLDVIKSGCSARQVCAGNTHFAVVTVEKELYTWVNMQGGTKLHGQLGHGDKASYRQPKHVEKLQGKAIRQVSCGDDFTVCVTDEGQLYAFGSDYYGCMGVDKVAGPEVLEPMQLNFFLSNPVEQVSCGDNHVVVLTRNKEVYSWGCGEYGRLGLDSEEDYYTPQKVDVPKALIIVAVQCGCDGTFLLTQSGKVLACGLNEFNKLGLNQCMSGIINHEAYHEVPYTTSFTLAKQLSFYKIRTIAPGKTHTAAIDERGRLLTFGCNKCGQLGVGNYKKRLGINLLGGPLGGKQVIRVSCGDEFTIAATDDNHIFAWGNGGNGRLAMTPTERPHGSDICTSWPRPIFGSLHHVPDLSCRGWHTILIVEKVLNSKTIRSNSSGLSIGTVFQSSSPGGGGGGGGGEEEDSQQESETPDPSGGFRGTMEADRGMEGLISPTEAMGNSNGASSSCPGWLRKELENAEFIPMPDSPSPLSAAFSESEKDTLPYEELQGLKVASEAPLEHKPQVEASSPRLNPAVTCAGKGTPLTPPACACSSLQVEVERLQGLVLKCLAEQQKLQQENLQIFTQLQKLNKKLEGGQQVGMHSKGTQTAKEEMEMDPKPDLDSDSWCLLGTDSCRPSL
The conditions noted are these: at 0.1 µM.

The inhibition is the change of the read-out against control, counted positive when it falls.

Chain of Casein kinase II subunit alpha (Homo sapiens) (P68400 whole entry, looked up): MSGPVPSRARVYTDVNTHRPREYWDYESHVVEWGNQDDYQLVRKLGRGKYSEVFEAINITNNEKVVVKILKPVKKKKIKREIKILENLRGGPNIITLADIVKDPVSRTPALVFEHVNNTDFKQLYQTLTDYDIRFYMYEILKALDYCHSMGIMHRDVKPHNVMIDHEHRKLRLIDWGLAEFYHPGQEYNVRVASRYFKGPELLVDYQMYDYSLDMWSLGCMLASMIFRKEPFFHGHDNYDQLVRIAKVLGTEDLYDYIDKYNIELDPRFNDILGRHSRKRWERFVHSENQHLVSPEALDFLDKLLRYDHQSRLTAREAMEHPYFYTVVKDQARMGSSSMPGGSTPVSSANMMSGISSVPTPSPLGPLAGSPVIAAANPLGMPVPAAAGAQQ
Chain of Serine/threonine-protein kinase Nek6 (Homo sapiens) (Q9HC98 whole entry): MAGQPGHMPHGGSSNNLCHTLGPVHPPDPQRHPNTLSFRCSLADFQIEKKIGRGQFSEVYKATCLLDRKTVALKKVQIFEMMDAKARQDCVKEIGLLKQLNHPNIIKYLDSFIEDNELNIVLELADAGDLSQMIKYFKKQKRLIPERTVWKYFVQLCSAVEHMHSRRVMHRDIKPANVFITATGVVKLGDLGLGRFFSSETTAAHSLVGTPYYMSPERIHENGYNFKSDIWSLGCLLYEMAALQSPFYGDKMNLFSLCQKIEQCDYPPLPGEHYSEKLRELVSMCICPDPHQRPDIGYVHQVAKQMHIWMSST
Chain of Serine/threonine-protein kinase Nek7 (Homo sapiens) (Q8TDX7 whole entry, looked up): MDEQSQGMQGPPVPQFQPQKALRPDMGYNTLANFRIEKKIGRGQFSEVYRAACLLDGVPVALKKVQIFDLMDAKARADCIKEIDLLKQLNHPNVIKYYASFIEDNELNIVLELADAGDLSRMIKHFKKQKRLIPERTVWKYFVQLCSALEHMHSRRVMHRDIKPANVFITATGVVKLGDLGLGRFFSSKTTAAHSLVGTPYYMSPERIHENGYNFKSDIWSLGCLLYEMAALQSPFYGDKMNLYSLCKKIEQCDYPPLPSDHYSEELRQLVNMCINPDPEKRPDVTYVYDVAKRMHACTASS
Chain of Sphingosine kinase 1 (Homo sapiens) (Q9NYA1 whole entry): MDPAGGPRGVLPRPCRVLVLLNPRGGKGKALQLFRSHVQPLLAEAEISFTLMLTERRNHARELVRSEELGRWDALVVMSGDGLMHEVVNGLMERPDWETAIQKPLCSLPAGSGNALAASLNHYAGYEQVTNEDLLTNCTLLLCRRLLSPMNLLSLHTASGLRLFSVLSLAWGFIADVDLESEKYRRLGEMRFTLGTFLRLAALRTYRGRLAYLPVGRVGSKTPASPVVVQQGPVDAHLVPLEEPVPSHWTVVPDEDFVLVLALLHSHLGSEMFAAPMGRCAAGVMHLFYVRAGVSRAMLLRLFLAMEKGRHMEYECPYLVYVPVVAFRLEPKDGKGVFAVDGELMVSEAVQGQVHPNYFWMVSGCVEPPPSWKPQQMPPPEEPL

As to `COc1ccc2ncn(-c3cc(O[C@H](C)c4ccccc4Cl)c(C(N)=O)s3)c2c1`, the inhibition in assay [1] is -2.39%; in assay [2], -0.22%; in assay [3] it was 0.79%; in [4] it was 5.1%; in assay [5], 3.41%; in assay [6], 7.01%. Moreover, the inhibition in [7] came out at 6.42%; in assay [8], 6.12%; in assay [9], 4.8%; in [10], 5.23%; in assay [11], 4.23%; in [12] it was 4.81%. Further, the inhibition in assay [13] is 24.8%; in [14], 5.9%; in [15], 10.3%; in assay [16], 0.15%; in assay [17] it was 0.34%; in [18], 3.12%. Moreover, the inhibition was determined as 6.32% in assay [19] and 31.8% in assay [20].
